Screens deposited in PubChem BioAssay by National Center for Advancing Translational Sciences (NCATS).
Hits are enriched below; roughly 6.3% of the tested compounds scored in any of these assays.
VP16 counter: Gal4-VP16 reporter inhibition counter-screen; Potency, µM (series often up to 53.6 µM), hits mostly inhibitors; Drosophila S2 Gal4-VP16 UAS-luciferase, luminescence, 20 h; 310,000 compounds, 3.5% hits;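 further: Gal4-VP16 expression switched on by copper sulfate through the metallothionein promoter; nearly all actives have a fitted effect of over 50% in size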
RORg inh: inhibitors of mouse ROR gamma transcriptional activity. Drosophila S2 Gal4-RORgamma UAS-luciferase reporter, 20 h. P51450. Potency, µM (highest dose often 53.6 µM), most hits filed as inhibitors. AID 2551. 310,000 compounds, 5.4% hits; further: nearly all actives have a fitted effect of over 60% in size
Target sequence (P51450 whole entry, looked up, the tested form may be a part): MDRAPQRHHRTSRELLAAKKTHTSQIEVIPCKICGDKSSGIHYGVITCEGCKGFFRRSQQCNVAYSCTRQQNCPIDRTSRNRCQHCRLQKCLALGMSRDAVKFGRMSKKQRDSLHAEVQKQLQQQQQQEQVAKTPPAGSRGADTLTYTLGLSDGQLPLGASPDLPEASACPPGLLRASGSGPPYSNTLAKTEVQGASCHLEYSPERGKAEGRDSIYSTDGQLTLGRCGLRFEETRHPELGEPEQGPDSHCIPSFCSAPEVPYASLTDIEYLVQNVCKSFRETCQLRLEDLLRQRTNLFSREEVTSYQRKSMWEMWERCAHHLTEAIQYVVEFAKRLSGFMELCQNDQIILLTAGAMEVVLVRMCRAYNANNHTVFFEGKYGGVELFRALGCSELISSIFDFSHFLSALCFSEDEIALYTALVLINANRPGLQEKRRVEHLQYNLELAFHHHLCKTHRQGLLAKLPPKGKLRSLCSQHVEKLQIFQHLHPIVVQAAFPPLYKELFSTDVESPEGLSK
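ROR gamma transcriptional activity was tracked as Gal4-UAS luciferase output in stably transfected Drosophila Schneider cells, with compound added 1 hr before 700 uM copper sulfate induction and a 20 hr ambient-temperature incubation.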
ATXN2 expr inh: reduces ATXN2 reporter expression in HEK-293 cells. Potency, µM (highest dose often 57 µM), hits mostly inhibitors. 360,000 compounds, 0.72% hits. HEK-293 ATXN2-luciferase reporter, luminescence, 24 h. AID 1745845; further: nearly all actives have a fitted effect of over 55% in size
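ATXN2-luciferase reporter cells (luciferase flanked by upstream and downstream ATXN2 gene portions) were treated 24 h at 37 °C with compounds at up to 57 uM. SteadyGlo luminescence gave expression; GF-AFC fluorescence gave viability.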
HepG2 viability: kills HepG2 cells in TGF-b inhibitor counter-screen; HepG2 CAGA-GFP viability, ATP luminescence, 18 h; Potency, µM (highest dose often 46.1 µM), usual class: cytotoxic; 410,000 compounds, 0.76% hits; AID 588856
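HepG2 CAGA-GFP cells (1000/well, DMEM with 1% FBS) received compound, then TGF-beta at 500 pg/mL final, and were incubated 18 hours at 37 degrees C. Viability was read by CellTiter-Glo luminescence. Media-only wells were set as complete cell-killing and DMSO as no toxicity.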
S2 tox: reduces viability in counter-screen for ATXN expression inhibitors. Potency, µM (series often up to 56.7 µM), most hits filed as cytotoxic. 400,000 compounds, 0.49% hits. S2 cells (HEK-293 line with an ATXN2-luciferase reporter) viability, CellTiter-Fluor protease fluorescence, 24 h; further: nearly all actives have a fitted effect of over 40% in size
TGFb inhibitor: TGF-b pathway inhibition; Potency, µM (highest dose often 46.1 µM), usual class: inhibitors; 410,000 compounds, 1.2% hits; HepG2 CAGA-GFP TGF-b/SMAD3 reporter, GFP fluorescence, 18 h; TGF-beta stimulated, 500 pg/mL final; AID 588855; further: nearly all actives have a fitted effect of over 65% in size
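Read-out: total well GFP (ex488/em500-530) summed from mean per-cell fluorescence. Cells: HEPG2 CAGA-GFP, 1% FBS DMEM, 18 h at 37 degrees C with 500 pg/mL final TGF-beta. Unstimulated wells served as the full-inhibition control; stimulated DMSO wells = 0%.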
Numbers stand for hits; - = inactive; ? = inconclusive; . = not tested or not shown; [ ] = dose if it differs, or a comment. The call rests on the fitted dose curve; in most records, active means well fitted curve in the direction sought with a large enough effect; inconclusive means small, poorly fitted or top-dose-only effect, or another doubt; inactive means no such curve, though single readings can be large; an effect the other way counts as inactive or inconclusive.

SMILES | VP16 counter | RORg inh | ATXN2 expr inh | HepG2 viability | S2 tox | TGFb inhibitor
Fc1ccc(CCNC(=S)Nc2ccc(F)c(Cl)c2)cc1 | ? | 7.1µM | ? | - | - | ?
COc1ccccc1CNC(=O)CCCCn1c(=O)c2ccccc2n(Cc2ccccc2F)c1=O | . | . | - | - | - | -
Cc1ccccc1NC(=S)N(CCN1CCCCCC1)Cc1cccs1 | ? | 10µM | - | - | - | -
O=C(CCCn1c(=S)[nH]c2ccccc2c1=O)N1CCCCC1 | ? | ? | - | - | - | -
O=C(Nc1ccc(-c2nc3ccc(NC(=O)c4cccs4)cc3[nH]2)cc1)c1cccs1 | ? | 13µM | - | - | - | ?
Cc1cc(C(=O)CN2C(=O)C3CC=CCC3C2=O)c(C)n1-c1ccccc1 (centres undefined) | 12.6µM | ? | - | - | - | -
Nc1ccc(N2CCCCC2)cc1N1CCCCC1 | - | - | - | - | - | 10µM
Clc1cccc(/C=N/Nc2ncnc3ccccc23)c1 | 4.5µM | 1.3µM | - | - | - | -
COc1ccccc1-c1ccnc(-n2ncc(C(=O)NCC3(N4CCOCC4)CCCC3)c2C)n1 | . | . | . | . | - | .
CCOc1ccc(-c2c(C(=O)N/N=C/c3ccc(C)o3)nnn2-c2nonc2N)cc1 | 10µM | 5.62µM | - | - | - | -
O=C(CNC(=O)c1ccccc1Br)N/N=C/c1cccs1 | - | - | . | - | - | -
COc1ccc2[nH]c(-c3ccc(C)cc3)cc(=O)c2c1 | 7.9µM | 10µM | 18µM | - | - | -
CCCOc1ccc(C(=O)Nc2ccc(S(=O)(=O)NC3=NCCCCC3)cc2)cc1 | . | . | - | 0.32µM | - | -
CCOc1ccc(NC(=O)c2c(NC(=O)c3ccccc3F)sc3c2CCC3)cc1 | . | . | - | - | - | -
CC1(C)N=C(N)N=C(N)N1c1ccc(OCC(=O)N2CCOCC2)cc1 | . | . | . | - | - | -
O=C(COC(=O)c1cc([N+](=O)[O-])ccc1N1CCOCC1)Nc1ccc(Cl)cn1 | - | ? | 7.08µM | - | ? | ?
COc1ccc(CNC(=O)C[C@@H]2C[C@H]3c4cc(NC(=O)NC5CCCC5)ccc4O[C@H]3[C@H](CO)O2)cc1 | . | . | - | - | - | -
COc1cccc(CNc2ncnc3sc(C(=O)N4CCOCC4)c(C)c23)c1OC | . | . | . | . | - | .
Cc1nnc(N/N=C/c2cc(C)n(-c3ccc(F)cc3)c2C)n1N | ? | 11µM | - | - | - | 14µM
CCOC(=O)c1ccc(N2C(=O)c3[nH]nc(-c4ccccc4)c3C2c2ccc(CC)cc2)cc1 (centres undefined) | . | . | ? | 11.2µM | . | 11.2µM
Cc1ccc(NC(=S)N(CCCN2CCCC2)Cc2cccn2Cc2ccc(Cl)cc2)cc1Cl | - | ? | ? | - | ? | -
O=C(NCc1cccnc1)c1cc(C2CCCN(S(=O)(=O)c3ccccc3)C2)on1 (centres undefined) | . | . | - | - | - | -
Nc1cc(Cl)ccc1N1CCCCC1 | - | - | . | - | ? | -
Cc1cccc(/C=N/NC(=O)c2ccc(NC(=O)c3ccc(F)cc3)cc2)n1 | - | - | - | - | ? | -
COc1cc(=O)n2c(c1C(=O)NCc1ccco1)CCN(Cc1ccc(F)cc1Cl)CC2 | . | . | . | . | - | .
SMILES | VP16 counter | RORg inh | ATXN2 expr inh | HepG2 viability | S2 tox | TGFb inhibitor
S=C(NCCC(c1ccccc1)c1ccccc1)Nc1ccccc1Cl | ? | 12.6µM | - | - | - | ?
c1ccc(Nc2nc(N3CCCCC3)nc(N3CCNCC3)n2)cc1 | - | - | ? | 11.2µM | - | -
C[C@H](CO)N1C[C@H](C)[C@@H](CN(C)Cc2ccccc2)Oc2c(NC(=O)Cc3ccccc3)cccc2C1=O | . | . | ? | - | ? | ?
CCOC(=O)C1CCN(C(=S)Nc2cc(C)ccc2C)CC1 | ? | 17.8µM | - | - | - | -
COc1cccc(NC(=O)CN(C)S(=O)(=O)c2cccs2)c1 | . | . | - | - | - | -
Cc1cc(C)nc(NC(=S)Nc2ccc(Br)cc2Cl)c1 | ? | 0.562µM | - | - | - | -
O/N=C/c1ccnc(SCc2ccccc2)n1 | 3.55µM | 0.562µM | - | - | - | -
Cc1ccc(C(=O)Nc2ccc(Cl)cn2)cc1 | ? | - | - | - | - | -
COC(=O)CCC(=O)OC1(C)C(=O)C=C2C=C(c3ccc(C#N)cc3)OC=C2C1=O (centres undefined) | - | - | . | . | . | .
COc1ccc(C2CCCN2C(=S)Nc2ccc(C)c(C)c2)cc1OC (centres undefined) | ? | 13µM | - | - | - | -
O=C(Cn1cnc([N+](=O)[O-])n1)N/N=C/c1cc(Cl)ccc1O | ? | 7.08µM | ? | - | - | -
COc1ccc2c(OC)cc(=O)n(C)c2c1 | - | - | - | - | - | -
CCn1c(=S)[nH]c2ccccc21 | ? | ? | - | - | ? | -
Cc1cc(C)n(Cc2cccc(C(=O)NCC3Cc4cccc(-c5ncccn5)c4O3)c2)n1 (centres undefined) | . | . | . | . | - | .
Cc1ccc(Cn2c(CCC(=O)O)nc3ncccc3c2=O)cc1 | - | - | - | - | - | -
Cc1cc(C(=O)N/N=C/c2cc(Br)cc(Br)c2OC(=O)c2cccc(F)c2)n[nH]1 | - | 3.5µM | ? | - | . | -
c1ccc(Cn2c(CNc3nc4ccccc4n3CCN3CCCCC3)nc3ccccc32)cc1 | ? | ? | - | - | ? | ?
O=C(c1ccccc1)N1CCSC1=S | - | - | - | - | - | -
Cc1ccc2nc(NC3=NCN(Cc4ccccc4)CN3)nc(C)c2c1 | - | - | . | . | . | .
COc1ccc(OC)c(Nc2nc(-c3sc(NC(=O)C(C)(C)C)nc3C)cs2)c1 | 11.2µM | ? | ? | - | - | -
Cc1ccccc1OCC(O)CN1CCN(CCN2C(=O)c3cccc4cccc(c34)C2=O)CC1 (centres undefined) | - | - | - | - | ? | -
Cc1ccc(Cn2cnc3ccccc32)cc1C | ? | 10µM | - | - | - | -
CCc1ccc(S(=O)(=O)Nc2cc(SCC(=O)O)c(O)c3ccccc23)cc1 | ? | - | . | 18µM | - | ?
COc1cc2c3nnc(-c4ccc(F)cc4)c-3cn(Cc3ccc(C)cc3)c2cc1OC | 3.98µM | 5.01µM | 17.8µM | 11.2µM | - | -
CCOC(=O)c1cnc(-n2nc(C)cc2C)nc1Nc1cccc(C(=O)O)c1 | - | -[10 µM] | - | - | - | -
Cc1c(C(=O)NCCN(C)C)oc2c1-c1nn(Cc3ccccc3Cl)cc1CC2 | . | . | . | - | . | -
CC1CCN(Cc2c(O)ccc3c(=O)c(-c4nc5ccccc5s4)c(N)oc23)CC1 | - | - | . | - | - | -
COc1cccc(C2=NN(C(=O)c3ccccc3)C(O)(C(F)(F)F)C2)c1 (centres undefined) | ? | 10µM | - | - | ? | -
